Shown are actives, neighbours in structure and some others; about 1.1% of the full set was active somewhere.
BAP1 inh: blocks human BAP1 ubiquitin-AMC hydrolysis | Q92560 | actives 0.48% (n = 72,000) | calls only at 20 µM | AID 436 | recombinant BAP1, Ub-AMC hydrolysis fluorescence kinetic; hits give low values;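 active = activity remaining at or below 50% of control, provided the compound also passes the data quality filters; inactive = the rest, including low values that fail the filters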;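 note: 100% = DMSO wells rate and 0% = substrate alone blank rate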
Cdc25B inh: inhibitors of human Cdc25B phosphatase. P30305. recombinant Cdc25B, OMFP fluorescence Ex485/Em525. inhibition, %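 (compounds tested at 10 µM final in the well)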. actives 0.1% (n = 65,000); in the data active = inhibition above about 50%
Target sequence (P30305 whole entry, looked up): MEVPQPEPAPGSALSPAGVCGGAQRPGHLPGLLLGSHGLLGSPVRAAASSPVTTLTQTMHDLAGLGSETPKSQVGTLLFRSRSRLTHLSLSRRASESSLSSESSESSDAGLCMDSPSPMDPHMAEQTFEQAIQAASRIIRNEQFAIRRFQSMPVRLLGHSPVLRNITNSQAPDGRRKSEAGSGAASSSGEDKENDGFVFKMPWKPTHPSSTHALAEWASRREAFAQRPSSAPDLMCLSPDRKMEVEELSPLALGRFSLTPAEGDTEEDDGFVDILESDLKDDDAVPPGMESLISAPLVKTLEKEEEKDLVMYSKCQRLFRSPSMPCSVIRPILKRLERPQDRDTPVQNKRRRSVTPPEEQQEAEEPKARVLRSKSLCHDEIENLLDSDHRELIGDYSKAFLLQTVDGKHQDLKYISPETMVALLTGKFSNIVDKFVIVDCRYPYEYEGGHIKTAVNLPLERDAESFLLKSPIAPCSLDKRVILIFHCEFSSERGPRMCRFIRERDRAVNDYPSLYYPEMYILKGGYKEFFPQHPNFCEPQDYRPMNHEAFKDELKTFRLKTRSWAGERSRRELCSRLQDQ
MKP-1 inh: human dual specificity phosphatase 1 inhibition. P28562. actives 0.15% (n = 65,000). inhibition, %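 (compounds tested at a single concentration somewhere between 10 and 100 µM)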. AID 374. recombinant MKP-1, OMFP hydrolysis fluorescence;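 active = inhibition above about 50%, limit read from the data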;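 note: 0% = DMSO max control wells and 100% = wells with enzyme stopped by NaOH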
Hsp90 inh: displaces geldanamycin probe from tumor Hsp90; actives 0.35% (n = 64,000); P07900; AID 429; inhibition, % at 30 µM; NCI-N417 lysate Hsp90, Cy3B-geldanamycin FP displacement;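 active = inhibition above 50%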;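 note: 0% = tracer plus lysate wells and 100% = tracer alone without lysate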
HePTP inhibitor: blocks human HePTP tyrosine phosphatase. P35236. recombinant HePTP phosphatase activity, OD absorbance. inhibition, % at 20 µM. actives 0.64% (n = 110,000). AID 521; in the data active = inhibition above about 50%;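 note: plate controls were vehicle for no effect and reference inhibitor for full effect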
Redox 05 DTT: redox cycling H2O2 generation, Cdc25B counter-screen | shares compounds with Cdc25B inh | cell-free redox cycling H2O2 generation, 0.5 mM DTT | EC50, µM | actives 50% (n = 30); in the data active = EC50 below about 30 µM
Redox H2O2 1DTT: redox cycling H2O2 generation, Cdc25B counter-screen | shares compounds with Cdc25B inh | cell-free redox cycling H2O2 generation, 1 mM DTT | EC50, µM | 30 tested, under 10 active | AID 683; in the data active = EC50 below about 50 µM
Redox H2O2: redox cycling H2O2 generation, MKP probe counter-screen; shares compounds with MKP-1 inh; DTT, phenol red/HRP; EC50, µM; 60 tested, under 10 active; call rule not given here
BAP1 inh confirm: BAP1 (human) enzyme inhibition, confirmed; AID 753; shares compounds with BAP1 inh; actives 8% (n = 310); purified BAP1, Ub-ethyl ester hydrolysis, HPLC; hits give low values; % of control activity, % at 20 µM;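 active = percent of control activity at or below 60%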
An asterisk follows results filed as active; i = inactive; u = inconclusive; x = no result given; + = active, no number.

SMILES | BAP1 inh | Cdc25B inh | MKP-1 inh | Hsp90 inh | HePTP inhibitor | Redox H2O2 | others
Cc1c(-c2ccccc2)nc2ccccc2c1C(=O)NCCCc1ccccc1 | x | x | x | x | 8 | x
CCOc1ccccc1-n1c(SCC(N)=O)nnc1-c1cccnc1 | i | -6 | 1 | -1 | 9 | x
Cc1ccc(N2C(=O)NC(=O)/C(=C\c3ccc(-c4cccc([N+](=O)[O-])c4)o3)C2=O)cc1 | x | x | x | x | 1 | x
CCOc1ccc2noc3c2c1C(=O)c1ccccc1-3 | i | 92* | 65* | -3 | 2 | >50 | Redox 05 DTT=>50;Redox H2O2 1DTT=>50
COCCN1C(=O)/C(=C\c2cccc(Cl)c2)C(C(=O)OC)=C1C | x | x | x | x | 4 | x
COc1ccc(-c2cc(C(=O)NC34CC5CC(CC(C5)C3)C4)c3ccccc3n2)cc1OC | x | x | x | x | 7 | x
Cc1ccc2[nH]c(=O)c(CN(Cc3cccs3)Cc3nnnn3Cc3ccccc3)cc2c1 | + | -13 | 10 | -1 | 6 | x | BAP1 inh confirm=67
CCCCn1c(SCC(=O)c2ccc(OC)cc2OC)nc2cc(S(N)(=O)=O)ccc21 | x | 28 | 54* | -1 | 12 | >50
Cc1ccc(N2C(=O)[C@@H]3[C@H](C2=O)C2c4ccccc4C=CN2[C@@H]3C(=O)c2ccco2)c(C)c1 (stereo partly specified) | + | 4 | 36 | -17 | -1 | x | BAP1 inh confirm=118
O=C(OC1CCCCC1)c1ccc2c(c1)C1C=CCC1C(C(=O)O)N2 (stereo unspecified) | x | 63* | 52* | -6 | x | >50 | Redox 05 DTT=>50;Redox H2O2 1DTT=>50
Nc1nc(-c2cccnc2)nn1C(=O)COc1ccccc1 | + | -9 | -15 | -1 | 6 | x | BAP1 inh confirm=96
COc1cc(/C=C(/C#N)c2ccc(F)cc2)ccc1OCc1ccc(C(=O)O)o1 | i | -3 | 62* | -4 | -5 | >50
COc1cc(NCCN(CC(C)C)CC(C)C)c2ncccc2c1 | x | x | x | 22 | x | x
N#Cc1c(/N=C/c2ccco2)oc(-c2ccccc2)c1-c1ccccc1 | + | -4 | -10 | -5 | 0 | x | BAP1 inh confirm=u
CCOc1ccc(-c2cc3nc(C4CCN(C(=O)OC(C)(C)C)CC4)c(C(=O)O)cn3n2)cc1 | x | -3 | 64* | -1 | 11 | >50
O=C(NC1(O)C(=O)c2ccccc2C1=O)c1ccccc1 | i | 96* | 62* | 73* | 3 | >50 | Redox 05 DTT=29*;Redox H2O2 1DTT=>50
CC(C)(C)N1C(=O)Cc2c1nc(N)c1c(N)nc(N3CCCCC3CO)c(C#N)c21 (stereo unspecified) | i | 0 | 53* | -5 | 6 | >50
CCCn1c2c(c(O)c(C(=O)Nc3ccccc3)c1=O)CCCC2 | + | -4 | -16 | 1 | -2 | x | BAP1 inh confirm=81
Cc1cccc(-c2cc(C(=O)O)c3ccccc3n2)c1 | x | x | x | x | 0 | x
Cc1nnc(Nc2ccc(C(=O)NCCO)cc2)c2ccccc12 | i | -3 | -11 | -3 | 7 | x
CCOC(=O)c1ccc(NC(=O)CCc2ccc(CC)o2)cc1 | + | 12 | 4 | 0 | 2 | x | BAP1 inh confirm=96
COc1ccc(-c2nc(-c3ccc(C)cc3)no2)cc1 | x | x | x | x | -4 | x
O=C(COc1ccc(Cl)cc1Cl)Nc1ccc2c(c1)oc1ccccc12 | x | x | x | x | -2 | x
COc1ccccc1NC(=O)CCC1CCCC1 | x | x | x | x | 2 | x
CCN(CC)c1ccc(/C=N/NC(=O)c2cc(-c3ccc(Cl)cc3)n[nH]2)cc1 | x | x | x | x | -6 | x
SMILES | BAP1 inh | Cdc25B inh | MKP-1 inh | Hsp90 inh | HePTP inhibitor | Redox H2O2 | others
CCOC(=O)c1cnc(SCC(=O)Nc2sc(C)c(C)c2C#N)nc1N | + | -11 | 4 | -4 | 8 | x | BAP1 inh confirm=31*
COc1ccc(CC(=O)Nc2ccc(-c3noc(-c4cccc(OC)c4)n3)cc2)cc1 | + | 11 | 6 | -5 | 10 | x | BAP1 inh confirm=77
Cc1ccccc1OCc1nnc(SCC(=O)Nc2ccc3c(c2)oc2ccccc23)n1C | + | -2 | 2 | -4 | 10 | x | BAP1 inh confirm=120
CC1=C(C(=O)Nc2ccccc2)C(c2ccc(C)o2)n2c(s/c(=C\c3ccco3)c2=O)=N1 (stereo unspecified) | + | 1 | -20 | -7 | 4 | x | BAP1 inh confirm=111
Cc1ccccc1N1CCN(Cc2c(C#N)c3ccccc3n2C)CC1 | + | 0 | -3 | -7 | 11 | x | BAP1 inh confirm=74
CCS(=O)(=O)c1nc2ccc([N+](=O)[O-])cc2s1 | x | x | x | x | 6 | x
N#Cc1c(N2CCCC2)nc(N)c2c(N)nc(N3CCCC3)cc12 | i | 101* | 76* | 77* | x | >50 | Redox 05 DTT=13*;Redox H2O2 1DTT=27*
O=C1C=C(NCc2ccc(Cl)c(Cl)c2)CC1 | i | -3 | 70* | 0 | 3 | >50
O=C1Cc2ccccc2C(=O)N1CCc1ccccc1 | i | 59* | 10 | -7 | 9 | x | Redox 05 DTT=>50;Redox H2O2 1DTT=>50
CC1=CC(C)(C)Nc2cc(C)c(C)cc21 | + | 4 | 5 | 7 | 2 | x | BAP1 inh confirm=49*
Cc1ccc(C(=O)NC(NC(=S)Nc2ccccc2)C(Cl)(Cl)Cl)cc1 (stereo unspecified) | x | x | x | x | 4 | x
O=C(CN1CCN(C(c2ccccc2)c2ccccc2)CC1)N1CCOCC1 | i | -7 | -10 | 0 | -4 | x
Cc1ccccc1-c1coc2cc(O)ccc2c1=O | x | -7 | 5 | -7 | 9 | x
O=C(NCCCN1CCOCC1)c1ccc(C#Cc2ccccc2)cc1 | x | x | x | x | 8 | x
Cc1nc2c(C(=O)NCCC3=CCCCC3)c[nH]n2c(=O)c1Cl | i | -1 | 54* | 2 | 6 | >50
COc1cc(C2C3=C(Nc4c2c(=O)n(C)c(=O)n4C)c2ccccc2C3=O)cc(OC)c1OC (stereo unspecified) | x | x | x | x | 1 | x
COc1ccc(Cl)cc1NCN1C(=O)S/C(=C/c2ccccc2)C1=O | x | x | x | x | -11 | x
CC1=C(/C=C/C(C)=C/C=C/C(C)=C/C(=O)O)C(C)(C)CCC1 | x | -16 | 56* | -2 | -7 | >50
Nc1nc(-c2cccnc2)nn1C(=O)CCc1ccccc1 | i | -6 | 0 | 0 | x | x
Cc1ccc(N2CCN(/N=C\c3cccc(Cl)c3Cl)CC2)cc1 | x | x | x | x | 5 | x
COc1cccc(NC(=O)COc2ccc3ccccc3c2)c1 | x | x | x | x | 5 | x
CC(C)Cn1c(N)c(C(=O)COC(=O)c2cc(-c3ccco3)nc3ccccc23)c(=O)n(C)c1=O | i | 41 | 51* | -9 | x | >50
CC(NC(=O)/C(C#N)=C/c1ccc(Cl)c(Cl)c1)c1ccccc1 (stereo unspecified) | x | x | x | x | 5 | x
